In the library only some 5.1% were active in any assay of this set; here they are far more common.
HEK293 cAMP cs: qHTS Assay for Agonists of the Thyroid Stimulating Hormone Receptor: Activators of Intracellular cAMP Concentrations in Parental HEK 293 | parental HEK293 CNG cAMP sensor, membrane potential fluorescence | Potency, µM (top dose mostly 57.1 µM), for inactives: at the top dose activation, most hits filed as activators | 73,000 tested, 2.5% active; note: % of control where 0% means no effect; nearly all actives have a fitted effect of over 55% in size
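Parental HEK 293 cells stably expressing a modified CNG channel (no TSHR) report cAMP rise as membrane depolarization. Membrane potential dye with 100 uM RO 20-1724 was loaded for 60 min at room temperature, then compound added for 30 min; fluorescence read at 590 nm.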
Hsp90 Hop PPI: qHTS Assay for Disrupters of an Hsp90 Co-Chaperone Interaction. AID 595, 2007. Potency, µM (titrated, usually from 57 µM), inactives show top-dose activity change, negative = inhibition. Hsp90 C-terminal peptide / TPR2A (Hop) interaction, human. AlphaScreen TPR2A-His6 binding biotin-Hsp90 C-terminal peptide. 71,000 tested, 0.44% active; active = well fitted curve in either direction with a large enough effect; inconclusive = small, poorly fitted or top-dose-only effect, or another doubt; note: % is set by controls: 0 for no effect and ±100 for the full control effect
DNA Pol III inh: qHTS Assay for Inhibitors of DNA Polymerase III Holoenzyme System. reconstituted DNA polymerase III holoenzyme replication, biochemical. Potency, µM (series often up to 57.1 µM), without a hit: at the top dose activity change, negative = inhibition. 71,000 tested, 0.25% active; note: % is set by controls: 0 for no effect and ±100 for the full control effect
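Reconstituted *E. coli* holoenzyme (0.35 nM Pol III, 1 nM beta, 154 nM SSB, 2 nM primase) was preincubated with compound for 15 min at RT. Synthesis on 1.4 nM ssM13Gori ran 35 min, then was stopped with PicoGreen/EDTA and read as dsDNA fluorescence.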
Tau filament bind: qHTS Assay for Tau Filament Binding. AID 596, 2007. Microtubule-associated protein tau (Homo sapiens), P10636. Potency, µM (highest dose often 57.1 µM), for inactives: at the highest dose activity change, negative = inhibition. 71,000 tested, 2% active. recombinant tau filaments, thioflavin S fluorescence, 15 h; filaments grown with octadecylsulfate alongside compound;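 note: % is set by controls: 0 for no effect and ±100 for the full control effect; actives lower thioflavin S fluorescence by blocking filaments or displacing dye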
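Quantitative HTS: thioflavine S signal from ODS-induced tau filaments, excited at 450 nm, emission 510 nm. Conditions: 1 uM tau, 30 uM ODS, 15 h at 37 C, pH 7.4.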
TSHR ag: qHTS Assay for Agonists of the Thyroid Stimulating Hormone Receptor. Potency, µM (series often up to 57.1 µM), inactives show at the highest dose activation, usual class: activators. 73,000 tested, 0.48% active. AID 926, 2007. Thyrotropin receptor (Homo sapiens), P16473. HEK293-CNG-TSHR cells (CNG channel as cAMP sensor), membrane potential dye, cAMP; active = well fitted activation curve with a large enough effect in the main read-out, with a control signal flat, not every such curve was filed as active; inconclusive = small, poorly fitted or top-dose-only effect, or a change in a side signal; inactive = no such curve, though single readings can be large or run the other way; % of control where 0% means no effect;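 note: the control signal comes from parental cells without the receptor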
Target sequence (P16473 whole entry, looked up): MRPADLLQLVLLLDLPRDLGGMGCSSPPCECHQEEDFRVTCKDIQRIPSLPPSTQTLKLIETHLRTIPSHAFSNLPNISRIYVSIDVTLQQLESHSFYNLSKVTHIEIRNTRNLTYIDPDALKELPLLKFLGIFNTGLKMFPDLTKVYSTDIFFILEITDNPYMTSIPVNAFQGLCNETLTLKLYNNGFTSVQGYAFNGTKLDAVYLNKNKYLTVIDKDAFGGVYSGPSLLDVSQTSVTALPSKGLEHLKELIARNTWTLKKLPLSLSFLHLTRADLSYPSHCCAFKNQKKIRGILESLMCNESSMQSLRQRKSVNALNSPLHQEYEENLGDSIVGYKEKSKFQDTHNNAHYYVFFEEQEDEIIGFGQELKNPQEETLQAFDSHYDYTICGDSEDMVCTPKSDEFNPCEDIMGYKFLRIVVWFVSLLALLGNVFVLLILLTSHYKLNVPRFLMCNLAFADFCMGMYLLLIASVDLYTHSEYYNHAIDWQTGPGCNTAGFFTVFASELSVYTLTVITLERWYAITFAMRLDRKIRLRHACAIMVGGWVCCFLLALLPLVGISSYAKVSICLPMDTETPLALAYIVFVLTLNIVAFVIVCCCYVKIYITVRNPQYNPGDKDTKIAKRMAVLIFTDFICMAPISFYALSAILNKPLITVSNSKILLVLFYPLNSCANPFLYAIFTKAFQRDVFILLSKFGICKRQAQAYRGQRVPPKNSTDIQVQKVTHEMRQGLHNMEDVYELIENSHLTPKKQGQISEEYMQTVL
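cAMP rise detected as CNG-channel membrane depolarization by fluorescent dye (emission 590 nm), 30 min after compound, following 60 min dye loading containing 100 uM RO 20-1724 at room temperature. Cells: TSHR/CNG HEK 293, with parental CNG HEK 293 as control.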
Numbers without * were called inactive; i = inactive; ? = inconclusive; . = not tested or not shown; ! = a repeat was not active; [ ] = another dose, or the depositor's remark. Unless noted, calls come from the whole dose curve; as a rule, active = well fitted curve in the direction sought with a large enough effect; inconclusive = small, poorly fitted or top-dose-only effect, or another doubt; inactive = no such curve, though single readings can be large; an effect the other way counts as inactive or inconclusive. Potency is the fitted concentration of half-maximal effect.

SMILES | HEK293 cAMP cs | Hsp90 Hop PPI | DNA Pol III inh | Tau filament bind | TSHR ag
CCOC(=O)Cn1c(CN2CCN(c3cccc(Cl)c3)CC2)nc2c1c(=O)[nH]c(=O)n2C | 20µM* | -8% | -3% | -5% | ?
Cc1cccc(NC(=O)Nc2cccc(C#N)c2)n1 | 3% | -1% | -2% | 45% | 4%
Cc1cnc(CNc2ncncc2-c2ccc(N(C)C)cc2)cn1 | -11% | -6% | -2% | ? | 10%
COCC(=O)N1CCC2(CC1)CN(c1ccccn1)C2 | 16µM* | 8% | -3% | -2% | ?
Cc1cccc(Nc2nc(-c3ccccn3)cs2)n1 | -1% | -8% | -6% | -2% | -9%
O=C(Nc1ccccc1)N1CCCC2(CCN(C(=O)c3cccc(F)c3)CC2)C1 | 9% | 6% | -6% | 7% | 25µM*
Cc1cc2ccc(C)c(C)c2nc1SCC#N | 20µM* | ? | -5% | 23% | ?
OC[C@H]1NC[C@H](O)[C@@H](O)[C@H]1O | -3% | 1% | -4% | -24% | 4%
N#CCCN1CCN(C(=S)c2ccc(-c3ccc(Cl)c(Cl)c3)o2)CC1 | -2% | ? | 25% | 13µM* | -9%
O=C(C1CC1c1ccccc1)N1CCN(c2cccc(Cl)c2)CC1 (stereo not drawn) | 32µM* | 4% | -2% | -6% | ?
COC(=O)C/C=C\[C@@H](C)[C@H]1C=C[C@H](O)[C@@H](CO)O1 | -4%[11.4 µM] | . | . | . | -1%[11.4 µM]
CC(C)(C)c1ccccc1OCCCCCNCCO | 4% | -4% | -3% | 10µM* | 8%
Cc1cnc(CNc2ncnc3ccc(-c4cccc(NS(C)(=O)=O)c4)cc23)cn1 | 8% | 1% | 0% | -8% | 4%
CCCc1cc(=O)oc2cc3oc(C)c(C)c3cc12 | 25µM* | 8% | -2% | 18% | ?
CCc1cc2c(nc1CC)CCN(CC/C(C)=N/O[C@@H](C)CN1CCCCc3nc(C)c(C)cc31)C2 | 12%[11.4 µM] | . | . | . | 6%[11.4 µM]
CCC/C=C(\CCC)C(NP(=O)(c1ccccc1)c1ccccc1)c1ccc(-c2ccccc2)cc1 (stereo not drawn) | 28% | -16% | -15% | 18% | 1%
Cc1ccc(OCc2nnc(SCC(=O)Nc3sc(C)c(C)c3C#N)n2C)cc1 | ? | 0% | -2% | i | ?
O=C1c2ccccc2C(=O)c2c(NC3CCCCC3)ccc(Nc3ccc(S(=O)(=O)O)cc3)c21 | -11%[11.4 µM] | 4µM* | -15%[11.4 µM] | 3.2µM* | -3%[11.4 µM]
Oc1c(C(Nc2nc3ccccc3s2)c2ccco2)ccc2cccnc12 (stereo not drawn) | 9% | ? | 0% | -29% | 24%
COc1ccc2oc(-c3ccccc3)c(OC)c(=O)c2c1 | 40µM* | 0% | -3% | ? | ?
c1ccc(OCCn2c(-c3ccco3)nc3ccccc32)cc1 | 25µM* | . | . | . | ?
Cc1nc2cnc(N(C)C)nc2n(C2CC2)c1=O | 25% | -6% | -11% | 7% | 9%
CCN(C(=O)CN1CCCc2ccccc21)c1c(N)n(Cc2ccccc2)c(=O)[nH]c1=O | 0% | 1% | 0% | 6% | 8%
COc1ccc(CCCO[C@@H](Cn2ccnc2)c2ccc(OC)cc2)cc1 | 32µM* | -15% | -3% | ? | ?
N#Cc1ccc(CN2CC[C@@]3(CCCN(C(=O)c4cnccn4)C3)C2)cc1 | 7% | 2% | -5% | 5% | 4%
SMILES | HEK293 cAMP cs | Hsp90 Hop PPI | DNA Pol III inh | Tau filament bind | TSHR ag
O=C(NCc1nc2ccccc2[nH]1)c1cccs1 | 5µM* | -3% | -6% | -24% | ?
O=C(O)c1cccc(N2CCCC2=O)c1 | -1% | -2% | -8% | -5% | -3%
O[C@]1(c2ccccc2)c2ccccc2NC2=NCCN21 | 2%[11.4 µM] | -3%[11 µM] | -23%[11.4 µM] | 6%[11.4 µM] | .
Cc1ccc(OCC(=O)Nc2ccc(N3CCCC3)cc2)cc1C | -4%[11.4 µM] | ? | -3%[11.4 µM] | 1.6µM* | -4%[11.4 µM]
O=C(c1nc2ccc([N+](=O)[O-])cc2[nH]c1=O)[C@@H](O)c1ccc2c(c1)OCO2 | 10%[11.4 µM] | -3%[11 µM] | -9%[11.4 µM] | 0%[11.4 µM] | 4%[11.4 µM]
O=C(c1cccc(F)c1)N1CCC2(CC1)CN(c1ccccc1)C2 | -1% | -4% | -1% | 0% | -3%
CN(Cc1ccco1)c1ncnc2ccc(-c3ccc4c(c3)OCO4)cc12 | 16µM* | 2% | -7% | 1% | ?
Cc1ccc2c(c1)c1ncnc(N3CCN(c4ccccc4)CC3)c1n2C | 25µM* | 0% | -3% | 18% | ?
C1CCC(c2nn3c(-c4n[nH]c5c4CCC5)nnc3s2)CC1 | 32µM* | -10% | -8% | 13% | ?
CCOC(=O)/C(C#N)=C1/C=Cc2ccccc2N1CC | -3% | -17% | -5% | 16µM* | -2%
CC#C[C@@]1(O)CC[C@@H]2[C@@H]3CCC4=CC(=O)CCC4=C3[C@@H](c3ccc(N(C)C)cc3)C[C@]21C | -5% | ? | -2% | 32µM* | -18%
CCOC(=O)c1c(NC(=O)Cn2c(C)nc3ccccc32)sc2c1CCC2 | 23% | -7% | 7% | 179% | 25µM*
C[C@@H]1CCCN(CP(=O)(c2ccccc2)c2ccccc2)C1 | 27%[11.4 µM] | 3%[11 µM] | -10%[11.4 µM] | 2%[11.4 µM] | 11%[11.4 µM]
COc1cc(C2SCCCCCCCCCCSC(c3ccc(O)c(OC)c3)SCCCCCCCCCCS2)ccc1O (stereo not drawn) | 17%[11.4 µM] | -3%[11 µM] | -16%[11.4 µM] | 3%[11.4 µM] | .
O=C(Nc1cccc(F)c1)N1CCCC2(CCN(C(=O)c3cccc(F)c3)CC2)C1 | ? | 4% | -9% | -11% | ?
COc1cccc(NC(=O)/C=C\c2ccc(Cl)cc2)c1 | 32µM* | 9% | -5% | 5% | ?
Cc1ccc(-c2cc(C(=O)NCCCn3ccnc3)c3cc(Br)ccc3n2)o1 | 6% | -20% | -15% | 16µM* | 7%
Cn1cccc1C(=O)N1CCC2(CCCN(c3ccccc3)C2)CC1 | ? | ? | -5% | -11% | ?
Cc1cc(NC(=O)c2cc(-c3ccccn3)nc3ccccc23)no1 | 18% | -4% | 1% | -13% | 25%
O=C(CSc1nnc(-c2ccc(Cl)cc2)n1Cc1ccco1)c1cccs1 | 16µM* | -6% | 1% | -25% | ?
CC(C)=CCC(C)(C)C1OCCN1C(=O)Nc1ccccc1 (stereo not drawn) | 24% | -1% | -4% | -24% | 10µM*
O=C(CSc1nc2ccccc2c(=O)n1-c1ccc(Cl)cc1)c1ccco1 | 25µM* | -4% | 2% | 63% | ?
COc1ccccc1-c1nnc2sc(-c3cc4ccccc4o3)nn12 | 25µM* | -1% | -14% | 5% | ?
CN1CCN(c2ccnc(-c3ccoc3)n2)CC1 | 11% | -14% | -2% | -11% | 3%
C=CCOC(=O)C1=C(C)NC(SCC(=O)OCC)=C(C#N)C1c1ccc(O)c(OC)c1 (stereo not drawn) | -1% | -7% | -8% | 5% | 9%

High-throughput results (PubChem BioAssay)
